PubChem BioAssay AID1159580 (chemical genetic matrix, 2015)
Several values for one entry are separate records, joined by “and”; a condition that tells them apart may be missing. Equal values may be shown once. The whole screen tested about 5,500 compounds, of which about 2,000 (36%) were called active. Inconclusive results (about 18%) are left out. No stated cut-off is given here; in the data, active means normalized growth mostly below about 0.91 (no sharp cut-off); inconclusive means no clear call, values can overlap the other calls; inactive means mostly above about 0.92. This is one part of the list.

Assay: chemical genetic growth profiling, strain panel (AID 1159580);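 further: tested at 20 µM; growth read once vehicle control cultures reached saturation at 30 °C; 1 = growth at the plate median or of vehicle wells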
Conditions: S. cerevisiae deletion strains, growth OD

Measured: normalized growth

Cc1cc2cc3c(C)cc(=O)oc3c(C)c2o1
active: locus YDR195W, strain ref2 1.28 [resistant]
0.908 (active) and 0.94 (inactive): locus YHR030C, strain SLT2, stronger effect = lower value
0.752 (active) and 0.891 (inactive): locus YJL095W, strain BCK1, stronger effect = lower value
inactive: locus YAL013W, strain DEP1, stronger effect = lower value 0.965 | locus YAL021C, strain ccr4, stronger effect = lower value 0.992 | locus YAL026C, strain drs2, stronger effect = lower value 0.949 | locus YAL030W, strain snc1, stronger effect = lower value 1.01 | locus YBL061C, strain skt5, stronger effect = lower value 0.997 | locus YBR009C, strain hhf1, stronger effect = lower value 0.937 | locus YBR021W, strain FUR4, stronger effect = lower value 1 | locus YBR023C, strain chs3, stronger effect = lower value 0.968 | locus YBR171W, strain sec66, stronger effect = lower value 0.959 | locus YBR229C, strain ROT2, stronger effect = lower value 0.967 | locus YBR231C, strain swc5, stronger effect = lower value 0.993 | locus YBR279W, strain paf1, stronger effect = lower value 0.949 | locus YCL011C, strain gbp2, stronger effect = lower value 0.955 | locus YCL016C, strain dcc1, stronger effect = lower value 0.939 | locus YCL029C, strain bik1, stronger effect = lower value 0.958 | locus YCL061C, strain MRC1, stronger effect = lower value 1 | locus YCL069W, strain vba3, stronger effect = lower value 0.955 | locus YCR088W, strain abp1, stronger effect = lower value 0.987 | locus YDL005C, strain med2, stronger effect = lower value 0.993 | locus YDL035C, strain GPR1, stronger effect = lower value 0.92 | locus YDL040C, strain nat1, stronger effect = lower value 1 | locus YDL074C, strain BRE1, stronger effect = lower value 0.832 | locus YDL101C, strain DUN1, stronger effect = lower value 0.933 | locus YDL134C, strain PPH21, stronger effect = lower value 0.951 | locus YDL185W, strain tfp1, stronger effect = lower value 0.958 | locus YDL192W, strain arf1, stronger effect = lower value 0.966 | locus YDR001C, strain nth1, stronger effect = lower value 0.984 | locus YDR069C, strain doa4, stronger effect = lower value 1.02 | locus YDR101C, strain arx1, stronger effect = lower value 0.951 | locus YDR137W, strain rgp1, stronger effect = lower value 1.03 | locus YDR150W, strain NUM1, stronger effect = lower value 0.993 | locus YDR159W, strain sac3, stronger effect = lower value 0.996 | locus YDR162C, strain NBP2, stronger effect = lower value 0.956 | locus YDR297W, strain sur2, stronger effect = lower value 1.01 | locus YDR318W, strain mcm21, stronger effect = lower value 0.94 | locus YDR334W, strain swr1, stronger effect = lower value 1 | locus YDR335W, strain msn5, stronger effect = lower value 1 | locus YDR388W, stronger effect = lower value 0.956 | locus YDR392W, strain spt3, stronger effect = lower value 0.875 | locus YDR502C, strain sam2, stronger effect = lower value 0.957 | locus YEL003W, strain gim4, stronger effect = lower value 0.972 | locus YEL037C, strain rad23, stronger effect = lower value 0.949 | locus YEL061C, strain CIN8 (second series), stronger effect = lower value 0.989 | locus YEL061C, strain CIN8, stronger effect = lower value 0.98 | locus YER015W, strain faa2, stronger effect = lower value 0.981 | locus YER016W, strain bim1, stronger effect = lower value 1 | locus YER110C, stronger effect = lower value 0.969 | locus YER111C, strain swi4, stronger effect = lower value 0.991 | locus YER155C, strain BEM2 (second series), stronger effect = lower value 0.926 | locus YER155C, strain BEM2, stronger effect = lower value 0.982 | locus YER167W, strain BCK2, stronger effect = lower value 0.975 | locus YFR010W, strain ubp6, stronger effect = lower value 0.965 | locus YGL078C, strain dbp3, stronger effect = lower value 0.982 | locus YGL086W, strain mad1, stronger effect = lower value 0.973 | locus YGL167C, strain pmr1, stronger effect = lower value 1.01 | locus YGL173C, strain kem1, stronger effect = lower value 0.997 | locus YGL227W, strain vid30, stronger effect = lower value 0.999 | locus YGL240W, strain doc1, stronger effect = lower value 0.98 | locus YGL248W, strain PDE1, stronger effect = lower value 0.929 | locus YGL253W, strain hxk2, stronger effect = lower value 0.953 | locus YGR078C, strain PAC10, stronger effect = lower value 0.879 | locus YGR135W, strain pre9, stronger effect = lower value 0.905 | locus YGR229C, strain SMI1, stronger effect = lower value 0.867 | locus YGR252W, strain gcn5, stronger effect = lower value 0.917 | locus YHR013C, strain ard1, stronger effect = lower value 0.877 | locus YHR027C, strain rpn1, stronger effect = lower value 1 | locus YHR079C, strain IRE1 (second series), stronger effect = lower value 0.981 | locus YHR079C, strain IRE1, stronger effect = lower value 0.948 | locus YHR094C, strain hxt1, stronger effect = lower value 0.992 | locus YHR129C, strain ARP1, stronger effect = lower value 0.967 | locus YHR142W, strain chs7, stronger effect = lower value 0.944 | locus YHR200W, strain rpn10, stronger effect = lower value 0.941 | locus YIL066C, strain RNR3, stronger effect = lower value 0.918 | locus YIL073C, strain SPO22, stronger effect = lower value 0.888 | locus YIL125W, strain kgd1, stronger effect = lower value 1 | locus YIR030C, strain dcg1, stronger effect = lower value 0.988 | locus YJL092W, strain hpr5, stronger effect = lower value 0.978 | locus YJL095W, strain BCK1 (second series), stronger effect = lower value 0.988 | locus YJL115W, strain asf1, stronger effect = lower value 0.991 | locus YJL129C, strain trk1, stronger effect = lower value 1.02 | locus YJL134W, strain LCB3, stronger effect = lower value 0.977 | locus YJL154C, strain vps35, stronger effect = lower value 0.99 | locus YJL164C, strain tpk1, stronger effect = lower value 0.95 | locus YJL166W, strain qcr8, stronger effect = lower value 0.989 | locus YJL187C, strain SWE1 (second series), stronger effect = lower value 0.91 | locus YJR043C, strain POL32, stronger effect = lower value 0.89 | locus YJR066W, strain TOR1, stronger effect = lower value 0.89 | locus YJR075W, strain HOC1, stronger effect = lower value 0.946
